# Data: PubChem BioAssay AID2314 (National Center for Advancing Translational Sciences (NCATS), 2010)
# Several values for one entry are separate records, joined by “and”; a condition that tells them apart may be missing. Equal entries are not always repeated. About 37,000 (12%) of roughly 300,000 compounds were called active. Only a selection was taken, and actives are over-represented in it overall. Values without a mark were called inactive. Rule as the data show it: active = max response mostly above about 13% (no sharp cut-off); inactive = mostly below about 14%.
# Assay: Cycloheximide Counterscreen for Small Molecule Inhibitors of Shiga Toxin; also: read at 38.3 µM for the half of the compounds with a filed dose; 0% is about no effect
# Details: cell reporter, cycloheximide protein synthesis inhibition counterscreen; stronger effect = higher value
row,Structure (SMILES),max response
1,CC1C(=O)C(C)C(c2ccc(O)cc2)NC1c1ccc(O)cc1 (centres undefined),-3.88%
2,CC(C)c1ccc(NC(=O)NC2CCCCC2)cc1,44.1% (active)
3,O=c1c2ccccc2nc2n1C(CSCc1ccccc1)CS2 (centres undefined),-1.46%
4,COC(=O)c1ccccc1NC(=S)NC(=O)c1ccccc1F,-2.77%
5,Nc1c(-c2cccc(Cl)c2)cnn1-c1cccc([N+](=O)[O-])c1,17.2% (active)
6,Cc1noc(NS(=O)(=O)c2ccc(N/C=C/C(=O)c3ccccc3)cc2)c1C,38.5% (active)
7,CCc1ccc(Oc2coc3cc(O)ccc3c2=O)cc1,31.5% (active)
8,O=C(c1cc2ccccc2o1)N1CCN(Cc2ccccc2)CC1,20.5% (active)
9,COc1ccc(C(=O)NCC(=O)N/N=C/c2ccc([N+](=O)[O-])o2)cc1OC,8.64%
10,O=C(N/N=C/c1ccccn1)C12CC3CC(CC(C3)C1)C2,14.7% (active)
11,Cc1cccc(C)c1-n1c(C)cc(/C=C2\C(=O)NN(c3ccccc3)C2=O)c1C,-1.17%
12,S=c1nc(C23CC4CC(CC(C4)C2)C3)nc2sccn12,1.25%
13,CCCCC1(C(=O)OCC)NC(c2ccc(O)cc2)C2C(=O)N(c3ccccc3)C(=O)C21 (centres undefined),-1.77%
14,Cc1ccnc(NC(=O)c2ccco2)n1,10.2%
15,O=C(O)c1ccc(N=NN2CCOCC2)cc1,39% (active)
16,O=C1c2ccccc2C2=Nc3ccccc3SC(c3ccccc3F)C12 (centres undefined),9.05%
17,COc1ccc(NC(=O)c2cc3nc(-c4ccccc4)cc(C)n3n2)cc1OC,-3.85%
18,O=C(N/N=C/c1c[nH]c2ccccc12)c1cc2ccccc2o1,22.4% (active)
19,Cc1ccc(NC(=O)CC2C(=O)N(Cc3ccccc3)C(=S)N2NC(=O)c2cccc(F)c2)c(C)c1 (centres undefined),-8.81%
20,Cc1ccc2cc(C)c(N3CCC(C)CC3)nc2c1,23.2% (active)
21,COC(=O)c1ccc([C@@H](O)[C@H](C)C(=O)CC(=O)OC(C)(C)C)cc1,16.5% and 4.37%
22,Cc1ccc(N2CC(C(=O)Nc3ccc(S(=O)(=O)N4CCCC4)cc3)CC2=O)cc1C (centres undefined),-2.43%
23,CCCCCCOC(=O)NCC(O)c1ccccc1 (centres undefined),29.3% (active)
24,O=C(NCC1CCCO1)c1cc(-c2ccccc2)nc2ccccc12 (centres undefined),9.86%
25,CCOC(=O)C1(Cc2cccc(OC)c2)CCN(C(C)COC)CC1 (centres undefined),12.7%

row,Structure (SMILES),max response
1,CCC(NC(=O)c1cc(COc2ccc(F)c(F)c2)on1)c1ccncc1 (centres undefined),33.7% (active)
2,Cc1cccc(NS(=O)(=O)c2ccc(C)c(C(N)=O)c2)c1,-1.67%
3,CCOc1ccc(CC(=O)Nc2ccc(S(=O)(=O)Nc3cc(C)on3)cc2)cc1OCC,-4.07%
4,COc1cccc(N2CCN(c3ccc4nnc(CCC(=O)N5CCN(C)CC5)n4n3)CC2)c1,-3.61%
5,Cc1ccc(NC(=O)CN2CCC3(O)CCCCC3C2c2ccc3c(c2)OCO3)c(C)c1 (centres undefined),-2.23%
6,COc1ccc(C(=O)CSc2nccc(=O)[nH]2)cc1,8.3%
7,O=C(OCC(=O)N1CCCC1)c1ccco1,10.1%
8,C/C(=N\NC(=O)OC(C)(C)C)c1ccc[nH]1,42.4% (active)
9,Cc1cccc(NC(=O)c2ccccc2NC(=O)C(C)(C)C)n1,-4.22%
10,Cc1csc(NC(=O)c2ccc(-c3ccc(Cl)cc3Cl)o2)n1,11.3%
11,CC(Cc1cccs1)NC(=O)NC1CCCCC1 (centres undefined),12%
12,CC1=CCC2C(=O)N(c3cccc(C(=O)NC(C)c4ccccc4)c3)C(=O)C2C1 (centres undefined),-2.5%
13,COc1ccc(-c2c(C(C)=O)c(C)nc3sc4c(=O)n(-c5ccc(C)cc5)nnc4c23)cc1,-1.79%
14,O=C(COc1ccc(Cl)cc1)NCCS(=O)(=O)N1CCN(c2ccc(F)cc2)CC1,-2.81%
15,O=c1ccnc(Nc2ccc(Cl)cc2)[nH]1,1.06%
16,CC(=O)N/N=C(\C)c1ccc(Br)cc1Br,-2.79%
17,C/C(=N/NC(=O)c1ccc(NC(=O)c2ccc(F)cc2)cc1)c1ccccc1,11%
18,O=C(Nc1ccc(N2CCOCC2)nc1)c1c(F)cccc1F,47.6% (active)
19,CC(C)c1ccc(-c2noc(C3CCCN(S(C)(=O)=O)C3)n2)cc1 (centres undefined),39.9% (active)
20,O=C(NC1CCN(Cc2ccccc2)CC1)c1c(F)cccc1F,-3.43%
21,COc1cccc(-c2cccc(NC(=O)C3CCN(C4CCC4)CC3)c2)c1,-2.09%
22,Cc1nc(NC2=NC(C(=O)Nc3ccc(Cl)cc3)CC(=O)N2)nc2ccccc12 (centres undefined),-1.93%
23,O=c1[nH]c2ccccc2n2c(-c3ccccc3)nnc12,-2.01%
24,COC(=O)c1ccc2c(C(C)(C)O)c(C(C)(C)O)[nH]c2c1,14.2% (active)
25,CCOCCCNC(=O)c1ccc(CS(=O)(=O)c2cccc(C(F)(F)F)c2)o1,-3%

row,Structure (SMILES),max response
1,COc1cc(/C=N\NC(=O)CNC(=O)c2cccc([N+](=O)[O-])c2)ccc1O,2.84%
2,O=C(CCN1C(=O)C2C3CCC(C3)C2C1=O)Nc1ccc(Cl)cc1Cl (centres undefined),3.53%
3,CC(C)=N/N=C1/NC(=O)C(Cc2ccccc2)S1 (centres undefined),-3.98%
4,O=C(Nc1ccccc1F)c1ccccc1-c1ccccc1,-1.34%
5,CCn1cc(C(=O)NCCCN2CCCCCC2)c(=O)c2cc(S(=O)(=O)N3CCc4ccccc4C3)ccc21,-1.21%
6,COc1ccc(Cl)cc1NS(=O)(=O)c1cccc(C(=O)NCC2CCCO2)c1 (centres undefined),-3.64%
7,COc1ccc2[nH]c(=O)c(C3c4cc(OC)c(OC)cc4CCN3C(=O)c3ccco3)cc2c1 (centres undefined),-3.91%
8,Cc1cccc(NC(=O)CCn2c(=O)oc3ccccc32)c1,-4.29%
9,O=C(CSC(=S)N1CCOCC1)c1cc(Br)cc(Br)c1O,-5.21%
10,Cc1ccc(NC(=O)C2CCCN2S(=O)(=O)c2cccc3cccnc23)c(C)c1 (centres undefined),-1.86%
11,CCn1cc(/C=C2/SC(=S)NC2=O)c(C)n1,2.94%
12,CC1(C(=O)NCCc2c[nH]c3ccccc23)C=CC2(CCCCC2)N1C(=O)c1ccccc1 (centres undefined),17.5%
13,CCOc1ccc(C2NC(=S)NC3=C2CCc2ccccc23)cc1 (centres undefined),54.2% (active)
14,Cc1cc(C)c(S(=O)(=O)Nc2c(C)n(C)n(-c3ccccc3)c2=O)cc1[N+](=O)[O-],-2.16%
15,COc1ccc(-n2c(C)cc(C(=O)COC(=O)c3cc(OC)c(OC)cc3NC(=O)c3cccs3)c2C)cc1,-3.59%
16,Cc1ccc(NC(=O)C2CC(c3ccc(F)cc3)=NO2)cc1 (centres undefined),4.66%
17,CCCc1c(C)nc2c(Br)cccc2c1Cl,-2.12%
18,CCC(=O)N1CCCc2ccccc21,-1.65%
19,COC(=O)CCC(=O)N1CCCC(CO)(Cc2ccccc2)C1 (centres undefined),32.1% (active)
20,O=C(Nc1cc2ccccc2oc1=O)C1CCCCC1,34.2% (active)
21,CCOCC(=O)Nc1sc2c(c1C(=O)OCC)CCCC2,-2.31%
22,COc1ccccc1NC(=O)c1ccc(C)s1,64% (active)
23,O=C(CSc1nnnn1-c1ccc2c(c1)CCC2)Nc1ccc2c(c1)OCCO2,22.4% (active)
24,COc1cccc(/C=C2\C=C(c3ccc(C)cc3)OC2=O)c1OC(C)=O,1.6%
25,CCN(C(=O)CN1C(=O)/C(=C/c2ccc(F)cc2)SC1=S)C1CCS(=O)(=O)C1 (centres undefined),-13.6%

row,Structure (SMILES),max response
1,O=C(NCc1ccc2c(c1)OCO2)C12CC3CC(CC(C3)C1)C2,-3.3%
2,CC(C)(C)OC(=O)N1CCC(C(=O)NNC(=O)c2ccc(Cl)cc2Cl)CC1,1.42%
3,COc1ccc(C(=O)NC2CC2)cc1OC1CCN(Cc2cnn(C)c2)CC1,-0.356%
4,COc1ccc(/C=C2\SC(=O)N(CCC(=O)NCCCn3ccnc3)C2=O)cc1,18.8% (active)
5,Cn1c(N2CCOCC2)c(C=O)c2ccccc21,-2.7%
6,CC(=O)c1cc(C#N)c(N2CC(C)OC(C)C2)nc1C (centres undefined),-2.5%
7,CCN(CC)c1ccc2cc(C(N)=O)/c(=N\NC(=O)c3ccncc3)oc2c1,5.35%
8,C=CCNC(=O)COc1coc(CN2CCN(Cc3ccccc3)CC2)cc1=O,-1.91%
9,CCCCC[C@H]1CN(C2CCCCC2)C(=O)[C@@H]1CC(=O)NCc1ccc(OC)cc1,-1.9%
10,CCOc1cc(NC(=O)Nc2ccccc2)c(OCC)cc1NC(=O)CC,-3.19%
11,NC(=O)c1ccc(NC(=O)COC(=O)C(Cc2ccccc2)NC(=O)c2ccccc2)cc1 (centres undefined),-2.16%
12,CCc1nnc(NC(=O)C2CC(=O)N(c3ccc4c(c3)OCCO4)C2)s1 (centres undefined),6.49%
13,COc1ccc(NC(=O)C(C)SCc2ccccc2)cc1 (centres undefined),23%
14,CN(C)S(=O)(=O)c1ccc(NC(=O)COC(=O)c2n[nH]c3ccccc23)cc1,-0.614%
15,Cc1ccc(C(=O)NCC(=O)NCc2cc(=O)n(C)c(=O)n2C)cc1,-0.788%
16,COc1ccc(CNC(=O)C2CCN(C(=O)c3ccccc3)CC2)cc1,1.61%
17,O=C(Nn1c(-c2ccccc2)nc2ccccc2c1=O)c1ccc([N+](=O)[O-])cc1,1.01%
18,COC(=O)c1ccc(C(=O)OC)c(NC(=S)N2CCN(c3ccc(F)cc3)CC2)c1,-7.21%
19,CCn1ccnc1CN(C)C(=O)c1cc(COc2ccc(-n3cncn3)cc2)on1,-1.13%
20,CN1CCN(S(=O)(=O)c2ccc(NC(=O)c3ccco3)cc2)CC1,12%
21,COc1ccc(CN(C)C(=O)Cc2ccsc2)c(OC)c1OC,-2.85%
22,CCn1c(SCc2ccccc2)nc2cc(OC)c(OC)cc2c1=O,0.431%
23,COc1ccc(CN(Cc2ccco2)S(=O)(=O)c2ccc(S(=O)(=O)N3CCCC3)cc2)cc1,-2.84%
24,O=C(CSc1nnc(-c2ccco2)n1Cc1ccccc1)NC(=O)NCc1ccco1,9.36%
